The source of these data is PubChem BioAssay (Tox21).

Molecules are shown by their SMILES. Records with an inconclusive call do not appear. A call without a number means that no potency is given here. Active and inactive are the calls of the source. The call rests on the fitted dose curve; in most records, active means well fitted cell-killing curve with a large enough effect in the repeat runs; inconclusive means weak or mixed curves, or effect the other way; inactive means no such curve, though single readings can be large or run the other way.

A short description of this assay: qHTS assay to identify small molecule antagonists of the peroxisome proliferator-activated receptor gamma (PPARg) signaling pathway - cell viability counter screen (AID 743194). Further: nearly all actives have a fitted effect of over 55% in size. The note with it: PPARg-bla HEK293H viability, CellTiter-Glo luminescence, 17 h, co-treated with 50 nM rosiglitazone; series mostly up to 62.6 µM; activity change, negative = cytotoxicity: at the top concentration. In outline:
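Cytotoxicity counter screen in PPARg-bla HEK293H cells, same wells as reporter assay. Compounds plus 50 nM rosiglitazone (final) for 17 h at 37 C, then viability read by CellTiter-Glo luminescence.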
A general note: In qHTS, concentration-response curves come from the screen itself.
Turning to `COC(=O)Nc1nc2ccc(Sc3ccccc3)cc2[nH]1`, the Potency result was “inactive”.

In the case of `CC1=C(CC(=O)O)c2cc(F)ccc2/C1=C\c1ccc(S(C)=O)cc1` (stereo not drawn), the “activity change, negative = cytotoxicity” value was -0.626% (inactive).

For `Cc1ccc(C)c(C)c1`, the Potency result was “inactive”.

On to `NC(=O)/N=N/C(N)=O`, for which the Potency result is “inactive”.

Consider `Cc1ccc(C(=O)O)o1`, for which the Potency entry is “inactive”.

With `O=C(c1ccc(O)cc1)c1ccc(O)cc1O`, the Potency entry was “inactive”.

Take `Nc1cc(-c2ccncc2)c[nH]c1=O`: the Potency entry was “inactive”.

Consider `CC1=C(/C=C/C(C)=C/C=C/C(C)=C/CO)C(C)(C)CCC1`, for which the Potency entry was “inactive”.

On to `C/C=C(C)/C=C/C=C(C)C`, for which the “activity change, negative = cytotoxicity” value is 8% (inactive).

`CCCCC(CC)COC(=O)/C=C\C(=O)OCC(CC)CCCC` (stereo not drawn): the Potency result is “inactive”.

As to `CC1COc2ccccc2N1C(=O)C(Cl)Cl` (stereo not drawn), the “activity change, negative = cytotoxicity” value is -0.701% (inactive).

Consider `O=C(O)c1cc(-c2ccccc2)nc2ccccc12`, for which the “activity change, negative = cytotoxicity” value is -5.31% (inactive).

Turning to `Nc1nc2ncc(CNc3ccc(C(=O)N[C@@H](CCC(=O)O)C(=O)O)cc3)nc2c(=O)[nH]1`, the Potency entry was “inactive”.
